Assay results published in PubChem BioAssay (NCI).
Values joined by “and” are separate entries in the source; they are usually repeats but may differ in a detail not shown here. Identical values can stand only once. The panel holds about 83,000 compounds, 20% with a hit somewhere; the sample as a whole holds those more often.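 A percent growth of 40 corresponds to 60% growth inhibition; 0 means no net growth; -100 means all cells died. Active threshold: below 10.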 Unmarked numbers belong to inactive results. Active and inactive are the calls of the source.

Test system: OVCAR-3 ovarian
Assay: NCI-60 one-dose screen, 48 h (100 = growth as untreated, 0 = no growth, -100 = all killed)
Conditions: 0.01 µM
Procedure: Growth inhibition of the OVCAR-3 human tumor cell line is measured as a screen for anti-cancer activity. Cells are grown in 96 well plates and exposed to the test compound for 48 hours. Compounds are tested at a single concentration, which is 10^-5 M for most compounds. The reported endpoint is percent growth (GI% or GIPRCNT), where numbers from 0 - 100% represent growth inhibition, and numbers from -100% - 0 represent cell death. For example, a value of 40 represents 60% growth inhibition. A value of 0 means no net growth occurred over the course of the experiment. A value of -40 indicates 40% of cells at the beginning of the experiment died by the end of the experiment. A value of -100 means all cells are dead at the end of the experiment.
NCI-60 Human Tumor Cell Lines Screen was performed using the standard one-dose NCI protocol, which is described in more detail at https://dtp.cancer.gov/discovery_development/nci-60/default.htm.
Compounds with GIPRCNT values below 10 were considered active. Activity score was based on GIPRCNT using the following formula: […]
Score is 0 for GIPRCNT values of 100 or above, 50 for GIPRCNT values of 0, and 100 for GIPRCNT values of -100.

| Structure (SMILES) | growth |
| --- | --- |
| CC(=O)O[C@H]1C(=O)[C@@]2(C)[C@H]([C@H](OC(=O)c3ccccc3)[C@]3(O)C[C@H](OC(=O)[C@H](O)[C@@H](NC(=O)c4ccccc4)c4ccccc4)C(C)=C1C3(C)C)[C@]1(OC(C)=O)CO[C@@H]1C[C@@H]2O | -6.94% (active) |

Same assay, conditions: 2.5 µM

| Structure (SMILES) | growth |
| --- | --- |
| CC(=O)O[C@H]1C(=O)[C@@]2(C)[C@H]([C@H](OC(=O)c3ccccc3)[C@]3(O)C[C@H](OC(=O)[C@H](O)[C@@H](NC(=O)c4ccccc4)c4ccccc4)C(C)=C1C3(C)C)[C@]1(OC(C)=O)CO[C@@H]1C[C@@H]2O | -5.62% (active) |

Same assay, conditions: 5 µM

| Structure (SMILES) | growth |
| --- | --- |
| CC(=O)O[C@H]1C(=O)[C@@]2(C)[C@H]([C@H](OC(=O)c3ccccc3)[C@]3(O)C[C@H](OC(=O)[C@H](O)[C@@H](NC(=O)c4ccccc4)c4ccccc4)C(C)=C1C3(C)C)[C@]1(OC(C)=O)CO[C@@H]1C[C@@H]2O | -2.89% (active) |

Same assay, conditions: 10 µM

| Structure (SMILES) | growth |
| --- | --- |
| Cn1c2nc3ccccc3c-2nc2ccccc21 | 99.2% and 93.3% |
| CCC(=O)Oc1ccc(/C=N/NC(N)=S)nc1 | 57.3% |
| O=C1C=CC(=O)N1c1ccc(N2C(=O)C=CC2=O)cc1 | 103% |
| Nc1nc(N)c2cc(Sc3ccc4ccccc4c3)ccc2n1 | 38.8% |
| COc1cc(N)ccc1Nc1c2ccccc2nc2ccccc12 | 80.6% |
| COc1ccc2c(c1)[nH]c1c(/C=C/c3ccccc3)nccc12 | 73.4% |
| O=C1c2ccccc2CCC1(Br)Br | -69.6% (active) |
| Cc1cc(C)c(N2C(=O)CC(Sc3ccccc3N)C2=O)c(C)c1 (stereo not given) | 71.1% |
| O=C(CNS(=O)(=O)Cc1ccccc1)NNc1ccccc1 | 86.8% |
| ClCCn1c(CCl)nc2ccc(Cl)cc21 | -89.6% (active) |
| O=C1c2cccc3cc([N+](=O)[O-])cc(c23)C(=O)N1CCN1CCCC1 | -16.8% (active) |
| C=C1N(C)c2ccc(Cl)cc2C1(C)C | 42.9% |
| Cc1cc(N=C2C=CC(=[N+](C)C)C=C2)c(N)cc1N | 16.5% |
| N#CC(=C1C=CC(=NO)C=C1)c1ccccc1 | -26.8% (active) |
| CC(=O)O[C@H]1C(=O)[C@@]2(C)[C@H]([C@H](OC(=O)c3ccccc3)[C@]3(O)C[C@H](OC(=O)[C@H](O)[C@@H](NC(=O)c4ccccc4)c4ccccc4)C(C)=C1C3(C)C)[C@]1(OC(C)=O)CO[C@@H]1C[C@@H]2O | 0.613% (active) and 0.903% (active) |
| Cc1cc(O)c2c(c1O)C(=O)C13C(=C2O)C(=O)C2C(O)C1C1C(O)C3C(=O)C3=C(O)c4c(O)cc(C)c(O)c4C(=O)C321 (stereo not given) | -39.1% (active) |
| Cn1ncc2cc3c(Nc4ccc(Cl)cc4)cccc3nc21 | 94.1% |
| O=C(NC(=S)Nc1ccccn1)c1ccccc1 | 98% |

| Structure (SMILES) | growth |
| --- | --- |
| O=c1[nH]cc(/C=N\Nc2ccccc2)c(=O)[nH]1 | 81.2% |
| CN(C)CCNc1cccc2sc3ccc(O)cc3c(=O)c12 | 41.8% |
| CCC(C)(c1ccc(O)c(C)c1)c1ccc(O)c(C)c1 | 102% |
| S=P(N1CC1)(N1CC1)N1CC1 | 118% and 106% |
| CN(C)c1ccc(/C=C/c2ccnc3ccccc23)cc1N | 70.7% |
| O=Nc1ccc(Nc2ccccc2)cc1 | 49.4% |
| N#C/C(=C/N1C(=O)/C(=C/c2ccc([N+](=O)[O-])cc2)SC1=S)c1nc2ccccc2s1 | 82.2% |
| CN(CC(=O)O)c1ccc(/C=C/c2ccnc3ccccc23)cc1 | 90.4% |
| COc1cccc(C(c2cc3c(cc2O)OCO3)N2CCOCC2)c1OC (stereo not given) | 111% |
| O=S(=O)(c1cc(Cl)ccc1O)c1cc(Cl)ccc1O | 78% |
| CC1CCC2(C(=O)O)CCC3(C)C(=CCC4C5(C)CC(O)C(O)C(C)(CO)C5C(O)CC43C)C2C1C (stereo not given) | 118% |
| CC[C@@]1(OC(=O)CN(C)C)C(=O)OCc2c1cc1n(c2=O)Cc2cc3c(N)cccc3nc2-1 | -34.2% (active) |
| Cc1c(-c2ccccc2)[nH]c2ccccc12 | 105% |
| O=C1C(Cl)=C(Cl)C(Cl)(Cl)C(Cl)C1(Cl)Cl (stereo not given) | 112% |
| COc1ccc(N)c2c1C(=O)c1ccccc1C2=O | 115% |
| O=[N+]([O-])c1cc(S(=O)(=O)Nc2ccccc2)ccc1Cl | 106% |
| NCc1c(O)ccc2ccccc12 | 99.4% |
| COc1ccc2oc(-c3ccc(Cl)cc3)c(N3CCN(C)CC3)c2c1 | 1.93% (active) |

Same assay, conditions: 100 µM

| Structure (SMILES) | growth |
| --- | --- |
| S=P(N1CC1)(N1CC1)N1CC1 | 69.8% |
